TR SRC2 fluor cs: Total Fluorescence Counterscreen for Inhibitors of the Interaction of Thyroid Hormone Receptor and Steroid Receptor Coregulator 2 | TRb/SRC2 Texas Red total fluorescence interference | Potency, µM (series often up to 106 µM) | hit rate 0.29% among 280,000; active = well fitted curve in either direction with a large enough effect; inconclusive = small, poorly fitted or top-dose-only effect
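Human TRβ ligand-binding domain (0.6 uM) and Texas Red SRC2 peptide (20 nM) in Tris buffer with 1 uM T3 and 5% DMSO were incubated with pinned compound for 5 hr at ambient temperature. Total fluorescence was computed as S + 2P (555/632 nm).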
RECQ1 inh-1: qHTS Assay for Inhibitors of RecQ-Like Dna Helicase 1 (RECQ1). ATP-dependent DNA helicase Q1 (Homo sapiens), P46063. RECQ1 DNA unwinding, red fluorescence kinetic read. Potency, µM (doses to about 57.3 µM), most hits filed as inhibitors. hit rate 0.54% among 240,000. AID 2549, 2010; also: nearly all actives have a fitted effect of over 30% in size
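RECQ1T1 50 nM; forked duplex (20 bp + 30-nt ss tails) 200 nM, ATP 2 mM final; pH 8.0, 2 mM MgCl2, 2.5 ug/ml poly(dI-dC); 15 min compound preincubation; discontinuous kinetic read over 2 h at RT.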
TRb SRC2 PPI: qHTS for Inhibitors of the Interaction of Thyroid Hormone Receptor and Steroid Receptor Coregulator 2 | TRbeta-SRC2 peptide binding, fluorescence polarization; receptor liganded with 1 µM T3 | hit rate 0.065% among 280,000 | Thyroid hormone receptor beta (Homo sapiens), P10828 | AID 1469, 2008 | Potency, µM (highest dose often 106 µM), most hits filed as inhibitors; also: nearly all actives have a fitted effect of over 50% in size
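Assay buffer: 20 mM Tris-HCl, 100 mM NaCl, 10% glycerol, 1 mM EDTA, 0.01% NP-40, 1 mM DTT, 1 uM T3, 5% DMSO; TRb LBD 0.6 uM, Texas Red SRC2 20 nM; FP after 5 hr.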
APE1 inh: qHTS Assay for Inhibitors of the Human Apurinic/apyrimidinic Endonuclease 1 (APE1); DNA repair nuclease/redox regulator APEX1 (Homo sapiens), P27695; recombinant APE1, TAMRA/BHQ-2 abasic DNA cleavage fluorescence; Potency, µM (top dose mostly 65.8 µM), usual class: inhibitors; hit rate 0.35% among 350,000; AID 2517, 2012; also: nearly all actives have a fitted effect of over 55% in size
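Incision of a quenched TAMRA/BHQ-2 THF abasic-site duplex (50 nM) by 0.75 nM APE1, after 15 min compound preincubation, measured as fluorescence increase over three 60 s reads. Values normalized to buffer, DMSO and NSC13755 control wells.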
BLM inh: qHTS Assay for Inhibitors of Bloom's syndrome helicase (BLM). RecQ-like DNA helicase BLM (Homo sapiens), P54132. recombinant BLM DNA unwinding, fluorescence dequenching. Potency, µM (highest dose often 56.1 µM), actives largely listed as inhibitors. hit rate 0.2% among 350,000. AID 2528, 2010; also: nearly all actives have a fitted effect of over 35% in size
WRN helicase inh: qHTS for Inhibitors of WRN Helicase; Potency, µM (top dose mostly 114 µM), hits mostly inhibitors; hit rate 0.46% among 360,000; WRN helicase unwinding, fluorescent forked duplex, kinetic; Bifunctional 3'-5' exonuclease/ATP-dependent helicase WRN (Homo sapiens), Q14191; also: nearly all actives have a fitted effect of over 55% in size
Target sequence (Q14191 whole entry, looked up): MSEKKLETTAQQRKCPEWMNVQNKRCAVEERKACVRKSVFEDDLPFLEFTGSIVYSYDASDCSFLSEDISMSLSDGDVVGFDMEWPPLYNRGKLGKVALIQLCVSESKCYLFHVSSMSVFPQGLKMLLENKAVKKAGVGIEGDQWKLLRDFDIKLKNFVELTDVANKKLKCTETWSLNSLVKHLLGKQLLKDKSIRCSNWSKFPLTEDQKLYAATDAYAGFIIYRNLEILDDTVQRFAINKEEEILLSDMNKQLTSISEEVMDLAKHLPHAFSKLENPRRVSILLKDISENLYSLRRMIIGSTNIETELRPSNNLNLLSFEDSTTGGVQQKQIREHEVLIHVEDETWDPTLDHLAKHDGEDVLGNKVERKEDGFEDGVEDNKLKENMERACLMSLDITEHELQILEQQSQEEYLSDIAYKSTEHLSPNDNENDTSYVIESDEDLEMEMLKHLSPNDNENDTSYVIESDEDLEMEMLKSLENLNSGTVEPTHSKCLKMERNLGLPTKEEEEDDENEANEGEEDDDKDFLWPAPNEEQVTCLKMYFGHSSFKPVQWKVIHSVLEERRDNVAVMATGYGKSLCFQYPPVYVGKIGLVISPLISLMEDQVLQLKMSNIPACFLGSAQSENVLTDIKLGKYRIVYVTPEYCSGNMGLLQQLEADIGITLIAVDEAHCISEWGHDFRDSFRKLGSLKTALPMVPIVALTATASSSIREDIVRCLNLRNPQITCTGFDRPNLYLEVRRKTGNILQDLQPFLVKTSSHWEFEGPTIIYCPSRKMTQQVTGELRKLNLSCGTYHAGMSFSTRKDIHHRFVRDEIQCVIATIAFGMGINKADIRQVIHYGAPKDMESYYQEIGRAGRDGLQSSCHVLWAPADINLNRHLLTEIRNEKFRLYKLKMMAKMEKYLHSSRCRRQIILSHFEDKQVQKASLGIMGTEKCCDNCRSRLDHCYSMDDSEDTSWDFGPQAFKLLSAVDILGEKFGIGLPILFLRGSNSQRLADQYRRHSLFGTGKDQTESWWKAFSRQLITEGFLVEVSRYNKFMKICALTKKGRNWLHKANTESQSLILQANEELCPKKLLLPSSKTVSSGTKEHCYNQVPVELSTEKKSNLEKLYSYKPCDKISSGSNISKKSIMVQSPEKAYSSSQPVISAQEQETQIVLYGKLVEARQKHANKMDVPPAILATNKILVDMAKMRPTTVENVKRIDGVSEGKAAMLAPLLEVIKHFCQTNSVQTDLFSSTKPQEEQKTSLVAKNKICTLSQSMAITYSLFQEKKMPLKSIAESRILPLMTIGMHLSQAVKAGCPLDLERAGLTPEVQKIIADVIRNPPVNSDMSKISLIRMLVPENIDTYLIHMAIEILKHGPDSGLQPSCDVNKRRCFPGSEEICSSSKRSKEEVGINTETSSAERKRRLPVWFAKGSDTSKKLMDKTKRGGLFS
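Screening of the MLSMR collection measured strand separation of a quenched forked DNA duplex (100 nM) by 20 nM WRN with 2 mM ATP, all final. Compounds were preincubated with enzyme 15 min at room temperature.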
RECQ1 inh conf: Confirmation qHTS Assay for Inhibitors of RecQ-Like Dna Helicase 1 (RECQ1) | shares compounds with RECQ1 inh-1 | RECQ1 helicase DNA unwinding, fluorescence | Potency, µM (doses to about 229 µM), actives largely listed as inhibitors | hit rate 28% among 610 | AID 2708, 2010; also: nearly all actives have a fitted effect of over 45% in size
ADP FP counter: Counterscreen for RECQ1 Inhibitors: ADP Fluorescence Polarization Displacement Assay; shares compounds with RECQ1 inh-1; ADP fluorescence polarization displacement counterscreen; Potency, µM (highest dose often 228 µM), actives largely listed as inhibitors; hit rate 27% among 530; also: nearly all actives have a fitted effect of over 45% in size
RECQ1 inh-2: Confirmation qHTS Assay for Inhibitors of RecQ-Like Dna Helicase 1 (RECQ1) - Round 2 Cherry Picks; shares compounds with RECQ1 inh-1; Potency, µM (titrated, usually from 119 µM), hits mostly inhibitors; recombinant RECQ1 DNA unwinding, red fluorescence; hit rate 15% among 1,100; also: nearly all actives have a fitted effect of over 50% in size
Each line names hits and unclear results; the compound was inactive in the other large screens (follow-up assays come after a bar, where shown); ! = a repeat was not active. This is a sample that favours compounds with a hit; in the whole collection about 0.91% have one here. Unless noted, calls follow the shape of the dose curve; as a rule, active = well fitted curve in the direction sought with a large enough effect; inconclusive = small, poorly fitted or top-dose-only effect, or another doubt; inactive = no such curve, though single readings can be large; an effect the other way counts as inactive or inconclusive.

O=C(/C=C/c1ccco1)N(c1ccccn1)c1ccccn1	RECQ1 inh-1 inconclusive, APE1 inh inconclusive, BLM inh inconclusive, WRN helicase inh 50.1µM | RECQ1 inh-2 44.7µM
CC1(C)CN(C(=S)Nc2ccc(F)cc2F)C1=O	none (no result: TR SRC2 fluor cs, RECQ1 inh-1, TRb SRC2 PPI)
COc1ccc(C)cc1N(CC(=O)N/N=C/c1ccccc1C(=O)O)S(=O)(=O)c1ccccc1	none | RECQ1 inh conf inactive | ADP FP counter inactive
COc1ccc(NC(=O)Cn2c(=O)c3ccccc3n3nncc23)c(OC)c1	none (no result: RECQ1 inh-1, APE1 inh, WRN helicase inh)
Cc1ccc(NC(=O)c2ccc(NC(=O)N3CCSc4ncccc43)cc2)c(Cl)c1	none (no result: RECQ1 inh-1, APE1 inh, WRN helicase inh)
CCOC(=O)C1C(=O)C=C(c2ccc(C)cc2)CC1c1ccccc1 (stereo unspecified)	none
CC(C)(C)OC(=O)C[C@H]1C/C=C\C[C@@H](CC(=O)N(CCO)Cc2ccccc2)C(=O)N[C@H](C(C)(C)C)COC1=O	none (no result: TR SRC2 fluor cs, RECQ1 inh-1, TRb SRC2 PPI, BLM inh)
N=C(N)c1ccc(O)cc1	none
C/C=C(/CC[C@@H](C)[C@H]1CC[C@H]2C3=CC[C@H]4[C@H](C)[C@@H](O)CC[C@]4(C)[C@H]3CC[C@]12C)C(C)C	none (no result: TR SRC2 fluor cs, RECQ1 inh-1, TRb SRC2 PPI, BLM inh, WRN helicase inh)
COc1ccc(CN2CCC(N(CCc3ccccc3)Cc3ccccc3)CC2)c(OC)c1	none
O=C1CSC(=S)N1c1cccnc1	RECQ1 inh-1 31.6µM | RECQ1 inh-2 inactive
Cn1cc(C(=O)NCc2ccccc2Cl)c(=O)c2cc(S(=O)(=O)N3CCCCCC3)ccc21	none (no result: RECQ1 inh-1, APE1 inh, WRN helicase inh)
N=C(N)c1ccccc1	RECQ1 inh-1 14.1µM! | RECQ1 inh conf inactive | ADP FP counter inactive
COc1ccc(C(=O)N2CCN(c3ccccc3OC)CC2)cc1	none
CN(CCC1CCOCC1)C(=O)CC1C(=O)NCCN1Cc1c(F)cccc1Cl (stereo unspecified)	none (no result: TR SRC2 fluor cs, RECQ1 inh-1, TRb SRC2 PPI)
O=C1CSC(=S)N1Cc1cccnc1	TR SRC2 fluor cs inconclusive, RECQ1 inh-1 25.1µM, TRb SRC2 PPI inconclusive, APE1 inh inconclusive | RECQ1 inh-2 inconclusive
CC1CCCCN1CCNC(=O)c1ccc(Cn2c(SCc3ccccc3)nc3cccnc32)cc1 (stereo unspecified)	none (no result: RECQ1 inh-1, APE1 inh, WRN helicase inh)
COc1ccc(N2CCN(CCCNC(=O)c3ccc4nc(CCc5ccccc5)oc4c3)CC2)cc1	none (no result: RECQ1 inh-1, APE1 inh, WRN helicase inh)
Cc1cc(=O)c2c(O)c(O)ccc2o1	RECQ1 inh-1 35.5µM, APE1 inh inconclusive | RECQ1 inh-2 inactive
O=C(O)c1ccc2c(c1)C(=O)OC2=O	none (no result: RECQ1 inh-1, APE1 inh, BLM inh, WRN helicase inh)
O=C(O)c1ccc(CN2C(=O)CSC2=S)cc1	TR SRC2 fluor cs inconclusive, RECQ1 inh-1 15.8µM, TRb SRC2 PPI inconclusive, APE1 inh inconclusive | RECQ1 inh conf inactive | ADP FP counter inactive | RECQ1 inh-2 inactive
O=C(Cc1ccccc1Nc1c(Cl)cccc1Cl)OCO/N=[N+](\[O-])N1CCCC1	none (no result: WRN helicase inh)
Cc1ccc(S(=O)(=O)c2cc(Nc3ccccc3)ccc2O)cc1	none (no result: TR SRC2 fluor cs, RECQ1 inh-1, TRb SRC2 PPI, BLM inh)
CCCn1c(-c2ccc(F)cc2)nc2c(NCCN3CCCC3)nc(C)nc21	none (no result: WRN helicase inh)
Nn1cnnc1N/N=C\c1ccc(-c2ccccc2[N+](=O)[O-])o1	TR SRC2 fluor cs inconclusive, RECQ1 inh-1 4.47µM | RECQ1 inh conf inactive

Screening data as filed in PubChem BioAssay.
